The source of these data is article PMC7862700, “An all-to-all approach to the identification of sequence-specific readers for epigenetic DNA modifications on cytosine”.

Test in all cases: DAPPL (digital affinity profiling via proximity ligation, sequencing); 10 mM Tris-HCl pH 7.5, 50 mM NaCl, 1 mM DTT, 4% glycerol, room temperature, 30 min; GST-TFs on glutathione beads, 16-mer random dsDNA library, 0.1% formaldehyde crosslink after washing; high values mean tight binding
Experiment [1] has as its target T1, FLI1 (Homo sapiens, UniProt Q01543 1-452).
T1 sequence: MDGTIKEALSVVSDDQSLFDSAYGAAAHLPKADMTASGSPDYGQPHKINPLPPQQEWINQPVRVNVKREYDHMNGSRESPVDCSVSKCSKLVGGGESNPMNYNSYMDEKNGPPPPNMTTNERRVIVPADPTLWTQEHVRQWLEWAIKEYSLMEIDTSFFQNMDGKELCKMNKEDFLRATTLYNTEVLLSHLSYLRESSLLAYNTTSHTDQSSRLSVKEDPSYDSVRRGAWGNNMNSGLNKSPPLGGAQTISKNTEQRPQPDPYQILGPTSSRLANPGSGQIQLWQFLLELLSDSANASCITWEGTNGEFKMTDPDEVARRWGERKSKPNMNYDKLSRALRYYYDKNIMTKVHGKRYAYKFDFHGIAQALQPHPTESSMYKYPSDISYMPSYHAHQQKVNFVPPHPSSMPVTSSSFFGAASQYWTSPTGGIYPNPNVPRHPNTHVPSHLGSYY
The conditions noted are these: protein: recombinant; tags: N-terminal GST; dsDNA, one strand shown. The gist of the method:
(§1)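 Human transcription factors were made in yeast as GST fusions, captured on glutathione beads and barcoded with DNA. With a tag-only sample included, the pool was incubated with 200 nmole of a random double-stranded 16-mer DNA library in Tris/NaCl/DTT/glycerol buffer at room temperature for 30 min, then crosslinked with 0.1% formaldehyde after washing, ligated by proximity, amplified and sequenced. For binding signal, each hexamer's read frequency for a factor is divided by its frequency for the tag-only sample.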

Experiment [2] has as its target T2, ELK1 (Homo sapiens, UniProt P19419 1-428).
T2 sequence: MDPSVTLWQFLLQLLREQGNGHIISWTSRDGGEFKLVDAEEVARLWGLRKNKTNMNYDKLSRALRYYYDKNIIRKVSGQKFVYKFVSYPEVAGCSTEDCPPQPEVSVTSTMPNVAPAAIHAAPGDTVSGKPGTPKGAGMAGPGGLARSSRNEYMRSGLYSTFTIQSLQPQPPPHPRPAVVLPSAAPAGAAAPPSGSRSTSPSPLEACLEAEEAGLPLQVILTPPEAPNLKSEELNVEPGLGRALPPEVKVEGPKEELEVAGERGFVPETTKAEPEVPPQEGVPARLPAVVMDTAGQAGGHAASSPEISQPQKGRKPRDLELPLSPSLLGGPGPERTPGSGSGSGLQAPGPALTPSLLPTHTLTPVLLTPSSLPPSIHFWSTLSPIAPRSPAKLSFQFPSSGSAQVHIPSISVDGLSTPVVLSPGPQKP
The note with it: protein: recombinant; tags: N-terminal GST; dsDNA, one strand shown. The gist of the method:
as §1

Experiment [3] deals with T3, GABPA (Homo sapiens, UniProt Q06546 1-454).
T3 sequence: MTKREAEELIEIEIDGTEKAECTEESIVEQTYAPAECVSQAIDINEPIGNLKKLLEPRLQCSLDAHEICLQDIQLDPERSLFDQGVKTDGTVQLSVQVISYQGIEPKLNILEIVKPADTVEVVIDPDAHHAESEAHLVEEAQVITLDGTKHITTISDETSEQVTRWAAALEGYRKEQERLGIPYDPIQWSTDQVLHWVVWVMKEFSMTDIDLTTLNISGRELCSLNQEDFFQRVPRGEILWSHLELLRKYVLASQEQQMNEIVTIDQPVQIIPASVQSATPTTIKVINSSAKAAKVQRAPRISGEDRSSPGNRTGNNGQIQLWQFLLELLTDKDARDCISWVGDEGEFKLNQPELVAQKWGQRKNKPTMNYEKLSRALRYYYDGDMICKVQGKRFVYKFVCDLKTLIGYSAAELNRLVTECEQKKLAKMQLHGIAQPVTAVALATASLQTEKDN
The conditions noted are these: protein: recombinant; tags: N-terminal GST; dsDNA, one strand shown. The gist of the method: as §1

The target in experiment [4] is T4, ERG (Homo sapiens, UniProt P11308 1-479).
T4 sequence: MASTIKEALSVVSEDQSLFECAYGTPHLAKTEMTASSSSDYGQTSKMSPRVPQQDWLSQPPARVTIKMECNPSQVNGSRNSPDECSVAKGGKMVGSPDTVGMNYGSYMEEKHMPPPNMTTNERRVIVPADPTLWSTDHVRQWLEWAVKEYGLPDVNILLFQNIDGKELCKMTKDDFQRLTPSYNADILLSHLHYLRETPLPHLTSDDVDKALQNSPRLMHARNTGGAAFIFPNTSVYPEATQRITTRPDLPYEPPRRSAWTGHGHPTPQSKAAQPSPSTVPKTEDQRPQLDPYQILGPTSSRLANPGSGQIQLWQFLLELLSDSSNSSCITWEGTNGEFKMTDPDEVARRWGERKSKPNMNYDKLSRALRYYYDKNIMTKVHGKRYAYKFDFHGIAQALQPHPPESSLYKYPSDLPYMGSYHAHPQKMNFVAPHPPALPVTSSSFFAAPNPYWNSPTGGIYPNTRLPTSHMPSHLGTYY
The conditions noted are these: protein: recombinant; tags: N-terminal GST; dsDNA, one strand shown. The gist of the method: as §1

For experiment [5], the target named is ELF1 (Homo sapiens, UniProt P32519 1-619). The conditions noted are these: protein: recombinant; tags: N-terminal GST; dsDNA, one strand shown. In a few lines:
as §1

In experiment [6] the target is T5, EHF (Homo sapiens, UniProt Q9NZC4 1-300).
T5 sequence: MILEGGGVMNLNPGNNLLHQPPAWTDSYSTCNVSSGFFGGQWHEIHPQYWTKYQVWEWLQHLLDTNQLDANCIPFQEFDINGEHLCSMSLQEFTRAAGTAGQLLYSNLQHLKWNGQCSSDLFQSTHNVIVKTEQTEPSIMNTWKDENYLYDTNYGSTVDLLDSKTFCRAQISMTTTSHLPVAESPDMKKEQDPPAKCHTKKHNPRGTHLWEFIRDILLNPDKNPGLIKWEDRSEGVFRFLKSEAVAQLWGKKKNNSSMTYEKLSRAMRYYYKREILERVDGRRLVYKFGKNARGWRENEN
The conditions noted are these: protein: recombinant; tags: N-terminal GST; dsDNA, one strand shown. The gist of the method: as §1

The target in experiment [7] is SPI1 (Homo sapiens, UniProt P17947 1-270). The note with it: protein: recombinant; tags: N-terminal GST; dsDNA, one strand shown. In a few lines:
as §1

Experiment [8] concerns the target SPIB (Homo sapiens, UniProt Q01892 1-262). The note with it: protein: recombinant; tags: N-terminal GST; dsDNA, one strand shown. The gist of the method: as §1
The target of experiment [9] is T6, ELK3 (Homo sapiens, UniProt P41970 1-407).
T6 sequence: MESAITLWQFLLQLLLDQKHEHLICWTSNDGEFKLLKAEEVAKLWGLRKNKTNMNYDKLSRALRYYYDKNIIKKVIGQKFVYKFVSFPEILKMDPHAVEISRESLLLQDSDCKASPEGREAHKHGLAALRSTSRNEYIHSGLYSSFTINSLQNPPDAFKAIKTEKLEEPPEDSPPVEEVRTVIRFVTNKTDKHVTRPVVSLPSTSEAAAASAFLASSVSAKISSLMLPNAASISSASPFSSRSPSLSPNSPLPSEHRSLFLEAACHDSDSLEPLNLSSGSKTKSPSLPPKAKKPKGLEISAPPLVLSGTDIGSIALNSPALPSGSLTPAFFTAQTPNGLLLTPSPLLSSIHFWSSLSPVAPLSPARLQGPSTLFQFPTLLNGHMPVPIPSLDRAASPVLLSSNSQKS
The note with it: protein: recombinant; tags: N-terminal GST; dsDNA, one strand shown. In a few lines: as §1

Experiment [10] addresses T7, FEV (Homo sapiens, UniProt Q99581 1-238).
T7 sequence: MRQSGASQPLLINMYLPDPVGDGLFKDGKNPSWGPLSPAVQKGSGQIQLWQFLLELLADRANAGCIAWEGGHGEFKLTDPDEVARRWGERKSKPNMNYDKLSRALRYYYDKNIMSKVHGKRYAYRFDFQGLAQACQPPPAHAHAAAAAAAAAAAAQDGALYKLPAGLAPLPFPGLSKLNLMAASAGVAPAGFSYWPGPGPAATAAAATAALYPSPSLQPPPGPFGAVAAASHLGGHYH
The conditions noted are these: protein: recombinant; tags: N-terminal GST; dsDNA, one strand shown. The gist of the method:
as §1

The target of experiment [11] is ETV5 (Homo sapiens, UniProt P41161 1-510). The note with it: protein: recombinant; tags: N-terminal GST; dsDNA, one strand shown. The gist of the method:
as §1

Experiment [12] concerns the target HSF1 (Homo sapiens, UniProt Q00613 1-529). The conditions noted are these: protein: recombinant; tags: N-terminal GST; chain copies: 3; dsDNA, one strand shown. The gist of the method:
as §1

Experiment [13] concerns the target T8, SPIC (Homo sapiens, UniProt Q8N5J4 1-248).
T8 sequence: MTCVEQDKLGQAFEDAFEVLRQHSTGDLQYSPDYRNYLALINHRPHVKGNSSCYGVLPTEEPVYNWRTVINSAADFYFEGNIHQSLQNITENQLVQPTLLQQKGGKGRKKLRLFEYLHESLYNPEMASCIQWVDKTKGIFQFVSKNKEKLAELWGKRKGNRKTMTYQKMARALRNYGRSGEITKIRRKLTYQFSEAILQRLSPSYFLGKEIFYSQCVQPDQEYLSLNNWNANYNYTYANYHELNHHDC
The conditions noted are these: protein: recombinant; tags: N-terminal GST; dsDNA, one strand shown. In a few lines:
as §1

In experiment [14] the target is ELF4 (Homo sapiens, UniProt Q99607 1-663). The conditions noted are these: protein: recombinant; tags: N-terminal GST; dsDNA, one strand shown. In a few lines:
as §1

The target in experiment [15] is T9, ELK4 (Homo sapiens, UniProt P28324-2 1-405).
T9 sequence: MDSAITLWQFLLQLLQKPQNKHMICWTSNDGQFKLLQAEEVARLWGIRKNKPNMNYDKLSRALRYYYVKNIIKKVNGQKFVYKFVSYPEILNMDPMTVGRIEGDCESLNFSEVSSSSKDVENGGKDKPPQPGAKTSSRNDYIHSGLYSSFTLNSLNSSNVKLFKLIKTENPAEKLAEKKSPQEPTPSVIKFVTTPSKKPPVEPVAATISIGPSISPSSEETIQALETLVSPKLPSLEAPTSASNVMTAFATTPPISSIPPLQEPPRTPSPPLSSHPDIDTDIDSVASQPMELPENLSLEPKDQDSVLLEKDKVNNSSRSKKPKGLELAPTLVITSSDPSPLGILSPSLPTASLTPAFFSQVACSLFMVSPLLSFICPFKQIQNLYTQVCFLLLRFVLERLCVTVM
The note with it: protein: recombinant; tags: N-terminal GST; dsDNA, one strand shown. In a few lines:
as §1

The target in experiment [16] is T10, ETV2 (Homo sapiens, UniProt O00321 1-342).
T10 sequence: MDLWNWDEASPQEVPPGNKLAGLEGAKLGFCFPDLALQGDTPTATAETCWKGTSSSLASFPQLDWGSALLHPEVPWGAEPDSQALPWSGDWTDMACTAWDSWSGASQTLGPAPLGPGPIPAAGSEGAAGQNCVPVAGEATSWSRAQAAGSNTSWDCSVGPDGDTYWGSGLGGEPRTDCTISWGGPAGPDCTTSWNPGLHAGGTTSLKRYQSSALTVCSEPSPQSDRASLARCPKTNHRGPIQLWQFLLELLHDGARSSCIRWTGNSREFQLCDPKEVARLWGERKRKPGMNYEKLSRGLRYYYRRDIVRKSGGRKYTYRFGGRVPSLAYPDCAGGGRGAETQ
The conditions noted are these: protein: recombinant; tags: N-terminal GST; dsDNA, one strand shown. The gist of the method:
as §1

The target of experiment [17] is T11, ELF3 (Homo sapiens, UniProt P78545 1-371).
T11 sequence: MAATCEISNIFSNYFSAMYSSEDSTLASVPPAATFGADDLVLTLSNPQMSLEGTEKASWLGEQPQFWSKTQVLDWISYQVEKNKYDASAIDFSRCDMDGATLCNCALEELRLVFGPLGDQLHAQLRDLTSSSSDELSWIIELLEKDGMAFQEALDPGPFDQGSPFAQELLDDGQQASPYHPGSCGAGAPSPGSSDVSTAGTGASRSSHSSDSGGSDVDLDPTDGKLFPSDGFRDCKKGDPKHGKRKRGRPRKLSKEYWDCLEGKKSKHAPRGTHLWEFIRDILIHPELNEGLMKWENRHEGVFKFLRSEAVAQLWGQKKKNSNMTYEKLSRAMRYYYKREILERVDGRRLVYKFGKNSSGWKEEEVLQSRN
The note with it: protein: recombinant; tags: N-terminal GST; dsDNA, one strand shown. The gist of the method:
as §1

Experiment [18] addresses CRX (Homo sapiens, UniProt O43186 1-299). The conditions noted are these: protein: recombinant; tags: N-terminal GST; dsDNA, one strand shown. In a few lines:
as §1

Experiment [19] addresses ETV1 (Homo sapiens, UniProt P50549 1-477). The conditions noted are these: protein: recombinant; tags: N-terminal GST; dsDNA, one strand shown. The gist of the method:
as §1

Chain of CRX (O43186 whole entry): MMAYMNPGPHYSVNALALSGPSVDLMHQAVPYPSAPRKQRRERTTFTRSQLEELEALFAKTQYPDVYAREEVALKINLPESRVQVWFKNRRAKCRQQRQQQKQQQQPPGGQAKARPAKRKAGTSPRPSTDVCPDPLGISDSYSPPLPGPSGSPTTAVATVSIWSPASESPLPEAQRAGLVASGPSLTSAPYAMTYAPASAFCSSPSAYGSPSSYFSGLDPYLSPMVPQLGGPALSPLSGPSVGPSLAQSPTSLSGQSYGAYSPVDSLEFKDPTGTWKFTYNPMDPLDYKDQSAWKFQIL
Chain of ELF4 (Q99607 whole entry): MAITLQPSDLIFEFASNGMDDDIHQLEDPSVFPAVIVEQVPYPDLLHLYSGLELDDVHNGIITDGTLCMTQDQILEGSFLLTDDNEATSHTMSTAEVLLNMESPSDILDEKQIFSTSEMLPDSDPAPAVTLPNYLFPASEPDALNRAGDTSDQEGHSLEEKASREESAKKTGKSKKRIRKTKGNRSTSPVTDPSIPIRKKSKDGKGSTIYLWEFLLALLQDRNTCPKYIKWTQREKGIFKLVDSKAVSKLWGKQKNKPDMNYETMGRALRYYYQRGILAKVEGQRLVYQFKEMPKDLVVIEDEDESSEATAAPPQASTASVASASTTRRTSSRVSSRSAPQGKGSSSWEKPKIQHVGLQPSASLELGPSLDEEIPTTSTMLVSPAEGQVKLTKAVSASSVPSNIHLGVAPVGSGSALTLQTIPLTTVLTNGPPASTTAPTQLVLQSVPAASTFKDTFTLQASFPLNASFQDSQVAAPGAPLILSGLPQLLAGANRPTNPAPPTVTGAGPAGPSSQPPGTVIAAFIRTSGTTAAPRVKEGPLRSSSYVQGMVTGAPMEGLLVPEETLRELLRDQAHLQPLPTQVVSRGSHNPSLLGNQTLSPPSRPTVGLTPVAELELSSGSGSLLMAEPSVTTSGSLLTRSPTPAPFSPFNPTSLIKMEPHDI
Chain of HSF1 (Q00613 whole entry): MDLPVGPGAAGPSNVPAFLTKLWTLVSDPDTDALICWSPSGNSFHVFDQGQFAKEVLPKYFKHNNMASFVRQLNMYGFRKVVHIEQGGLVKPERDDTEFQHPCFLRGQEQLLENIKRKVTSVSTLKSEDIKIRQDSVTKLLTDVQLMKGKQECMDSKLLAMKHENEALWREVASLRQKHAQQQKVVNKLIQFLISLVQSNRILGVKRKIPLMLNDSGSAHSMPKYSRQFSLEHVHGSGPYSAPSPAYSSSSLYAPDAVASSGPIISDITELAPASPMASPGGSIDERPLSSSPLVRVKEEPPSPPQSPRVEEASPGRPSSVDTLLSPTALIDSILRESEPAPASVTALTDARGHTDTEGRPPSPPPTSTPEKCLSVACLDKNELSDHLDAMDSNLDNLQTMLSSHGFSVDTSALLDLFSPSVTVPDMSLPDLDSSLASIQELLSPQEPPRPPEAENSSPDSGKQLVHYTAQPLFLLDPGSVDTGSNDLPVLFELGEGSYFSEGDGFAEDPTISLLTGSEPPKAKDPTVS
Chain of SPIB (Q01892 whole entry): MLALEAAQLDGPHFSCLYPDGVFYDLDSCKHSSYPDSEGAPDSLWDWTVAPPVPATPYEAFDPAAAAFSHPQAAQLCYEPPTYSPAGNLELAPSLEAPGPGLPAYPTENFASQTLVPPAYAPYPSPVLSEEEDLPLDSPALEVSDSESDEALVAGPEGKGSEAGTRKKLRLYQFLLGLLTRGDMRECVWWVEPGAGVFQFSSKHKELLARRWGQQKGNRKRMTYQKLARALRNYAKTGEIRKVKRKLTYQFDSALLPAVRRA
Chain of ETV5 (P41161 whole entry): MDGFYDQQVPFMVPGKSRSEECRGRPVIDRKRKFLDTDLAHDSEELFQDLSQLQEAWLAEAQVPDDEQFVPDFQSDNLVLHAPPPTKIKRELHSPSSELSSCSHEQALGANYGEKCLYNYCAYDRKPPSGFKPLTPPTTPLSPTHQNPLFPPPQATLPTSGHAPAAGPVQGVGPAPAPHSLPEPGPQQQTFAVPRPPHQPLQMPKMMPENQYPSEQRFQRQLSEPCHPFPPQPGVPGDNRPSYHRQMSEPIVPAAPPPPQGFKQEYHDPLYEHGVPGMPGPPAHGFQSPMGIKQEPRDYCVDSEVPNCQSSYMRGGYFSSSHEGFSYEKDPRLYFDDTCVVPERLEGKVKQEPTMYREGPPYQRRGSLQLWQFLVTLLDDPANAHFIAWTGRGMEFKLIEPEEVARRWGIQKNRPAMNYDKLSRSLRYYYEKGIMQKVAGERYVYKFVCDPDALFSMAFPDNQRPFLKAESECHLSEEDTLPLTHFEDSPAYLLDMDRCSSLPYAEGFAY
Chain of ETV1 (P50549 whole entry): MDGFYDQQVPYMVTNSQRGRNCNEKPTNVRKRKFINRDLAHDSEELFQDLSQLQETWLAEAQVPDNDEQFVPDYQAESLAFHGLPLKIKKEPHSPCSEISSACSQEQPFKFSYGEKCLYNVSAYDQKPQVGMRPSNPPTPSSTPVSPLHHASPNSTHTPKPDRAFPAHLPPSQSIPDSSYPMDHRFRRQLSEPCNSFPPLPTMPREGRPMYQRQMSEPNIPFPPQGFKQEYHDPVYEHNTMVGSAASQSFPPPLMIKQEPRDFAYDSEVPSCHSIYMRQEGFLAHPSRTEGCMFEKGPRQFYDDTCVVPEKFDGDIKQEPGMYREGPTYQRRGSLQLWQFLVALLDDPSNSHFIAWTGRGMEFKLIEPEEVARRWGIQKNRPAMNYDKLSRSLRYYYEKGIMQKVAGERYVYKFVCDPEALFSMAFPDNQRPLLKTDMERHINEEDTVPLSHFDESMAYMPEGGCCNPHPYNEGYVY
Chain of ELF1 (P32519 whole entry): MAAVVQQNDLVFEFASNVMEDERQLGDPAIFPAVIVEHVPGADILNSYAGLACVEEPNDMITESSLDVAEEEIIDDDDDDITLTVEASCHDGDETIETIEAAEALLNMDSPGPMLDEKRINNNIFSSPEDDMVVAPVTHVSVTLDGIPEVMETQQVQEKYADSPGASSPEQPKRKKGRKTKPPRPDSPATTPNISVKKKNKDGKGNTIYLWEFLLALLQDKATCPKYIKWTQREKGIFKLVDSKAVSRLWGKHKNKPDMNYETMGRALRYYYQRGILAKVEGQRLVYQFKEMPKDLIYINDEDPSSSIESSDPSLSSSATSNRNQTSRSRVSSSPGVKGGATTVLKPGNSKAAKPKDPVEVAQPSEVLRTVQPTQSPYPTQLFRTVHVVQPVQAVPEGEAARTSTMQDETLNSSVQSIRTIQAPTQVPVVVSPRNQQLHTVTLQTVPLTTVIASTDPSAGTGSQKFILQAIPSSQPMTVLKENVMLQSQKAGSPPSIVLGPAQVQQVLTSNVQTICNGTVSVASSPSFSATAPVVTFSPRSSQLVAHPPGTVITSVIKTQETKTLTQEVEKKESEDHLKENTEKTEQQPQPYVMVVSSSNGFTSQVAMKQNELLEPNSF

TTTTTT: the binding signal in experiment [1] is 1.12 fold enrichment (6-mer frequency, TF over GST control); in experiment [2], 1.05 fold enrichment (6-mer frequency, TF over GST control); in experiment [3] it was 1.25 fold enrichment (6-mer frequency, TF over GST control); in [4], 1.12 fold enrichment (6-mer frequency, TF over GST control); in experiment [5], 1.25 fold enrichment (6-mer frequency, TF over GST control); in experiment [6] it was 1.2 fold enrichment (6-mer frequency, TF over GST control). Further, the binding signal was 1.36 fold enrichment (6-mer frequency, TF over GST control) in experiment [7]; 1.22 fold enrichment (6-mer frequency, TF over GST control) in experiment [8]; 1.34 fold enrichment (6-mer frequency, TF over GST control) in [9]; 1.17 fold enrichment (6-mer frequency, TF over GST control) in [10]; 1.23 fold enrichment (6-mer frequency, TF over GST control) in experiment [11]; 1.23 fold enrichment (6-mer frequency, TF over GST control) in experiment [12]. Moreover, the binding signal in [13] is 1.3 fold enrichment (6-mer frequency, TF over GST control); in experiment [14], 1.19 fold enrichment (6-mer frequency, TF over GST control); in experiment [15], 1.17 fold enrichment (6-mer frequency, TF over GST control); in experiment [16] it was 1.4 fold enrichment (6-mer frequency, TF over GST control); in experiment [17], 1.33 fold enrichment (6-mer frequency, TF over GST control); in experiment [18] it was 1.24 fold enrichment (6-mer frequency, TF over GST control). In addition, the binding signal in experiment [19] was 1.36 fold enrichment (6-mer frequency, TF over GST control).
